Test results from PubChem BioAssay.
Results with a measured potency or affinity are listed apart. Results filed as inconclusive are left out. Activity calls are given as the source filed them. Unless noted, the rule behind the calls is not given here.

Legend:
[1] = cytotoxicity in PAX8-dependent RMG-1 cells, dose response, cell-based, cherry-pick (AID 687029;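 active = signal drop whose fitted half-maximal concentration is at most twice the top valid dose, in every test run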;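 note: cells exposed to compound for 96 hours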); details: RMG-1 viability, CellTiterGlo ATP luminescence, 96 h; series mostly up to 35 µM
[2] = cytotoxicity in IOSE-T80 ovarian epithelial cells, dose response, selectivity assay for PAX8 inhibitor project, cell-based, cherry-pick (AID 687032;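 active = fitted half-maximal concentration for viability loss no higher than twice the top valid dose, in every repeat run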;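 note: cells exposed to compound for 96 h before reading; 0% = neutral control wells and -100% = 2 µM mitoxantrone kill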); details: CellTiterGlo ATP luminescence, 96 h; series mostly up to 35 µM
[3] = non-specific cell cytotoxicity, dose response, cytotoxicity control for PAX8 inhibitor project, plate reader, dry powder samples (AID 743021); details: cell line, non-specific cytotoxicity counter-screen; series mostly up to 35 µM
[4] = IGROV1 ovarian cancer cell cytotoxicity, dose response, PAX8 inhibitor project, plate reader, dry powder samples (AID 743043); details: series mostly up to 35 µM;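 note: more negative means fewer viable cells or more cytotoxicity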
[5] = NIH:OVCAR-3 ovarian cancer cell cytotoxicity, dose response, PAX8 inhibitor project, plate reader, dry powder samples (AID 743044); details: NIH:OVCAR-3 ovarian cancer cell viability; max activity: at 35 µM, hits give low values unless noted; series mostly up to 50 µM
[6] = IOSE-T80 ovarian epithelial cell cytotoxicity, dose response, cytotoxicity control for PAX8 inhibitor project, plate reader, dry powder samples (AID 743045); details: IOSE-T80 ovarian epithelial cells; series mostly up to 35 µM;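 note: 0% = neutral control median and -100% = positive control median; more negative values mean more cell killing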
[7] = A2780 ovarian cancer cell cytotoxicity, dose response, cytotoxicity control, plate reader, dry powder samples (AID 743046); details: series mostly up to 35 µM;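 note: 0% = neutral control wells and -100% = cytotoxic reference compound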
[8] = cytotoxicity in OVCAR8 ovarian cancer cells, dose response, PAX8 project, cell-based, plate reader, dry powder samples (AID 743197); details: series mostly up to 35 µM

Measured: max activity

C[C@H]1CN([C@@H](C)CO)C(=O)c2c(c3ccccc3n2C)-c2ccccc2CO[C@@H]1CN(C)S(=O)(=O)c1cccc(F)c1
inactive: [1] | [2] | [3] | [4] | [5] -21.9% | [6] | [7]

C[C@@H]1CCCCO[C@H](CN(C)S(=O)(=O)c2ccc(Cl)cc2)[C@H](C)CN([C@@H](C)CO)C(=O)c2cc(N(C)C)ccc2O1
inactive: [1] | [2] | [3] | [4] | [5] 36.7% [at 16 µM, hits give low values] | [6] | [7] | [8]

COc1ccc(CCN2C(=O)CSC2=S)cc1OC
not listed: [6] | [8]
inactive: all other assays above

C[C@@H]1CN([C@H](C)CO)C(=O)c2cc(NC(=O)CCC(F)(F)F)ccc2O[C@@H](C)CCCCO[C@@H]1CN(C)Cc1ccc(C(F)(F)F)cc1
inactive: [1] | [2] | [3] | [4] | [6]

Cc1noc(C)c1S(=O)(=O)Nc1ccc2c(c1)C(=O)N([C@@H](C)CO)C[C@H](C)[C@@H](CN(C)C(=O)Nc1ccc(C(F)(F)F)cc1)OCCCC[C@H](C)O2
not listed: [5] | [8]
inactive: all other assays above

C[C@H]1CCCCO[C@@H](CN(C)Cc2ccc(Cl)c(Cl)c2)[C@@H](C)CN([C@@H](C)CO)C(=O)c2cc(NC(=O)Nc3ccc(C(F)(F)F)cc3)ccc2O1
inactive: [1] | [2] | [3] | [4] | [6]

CS(=O)(=O)Nc1ccc2c(c1)[C@@H]1C[C@H](CC(=O)NCc3ccc(Oc4ccccc4)cc3)O[C@@H](CO)[C@@H]1O2
not listed: [5]
inactive: all other assays above

COc1ccc(NC(=O)N(C)C[C@H]2OCCCC[C@@H](C)Oc3ccc(NC(=O)Nc4ccc(C(F)(F)F)cc4)cc3C(=O)N([C@@H](C)CO)C[C@@H]2C)cc1
not listed: [5] | [8]
inactive: all other assays above

O=C(Nc1ccccc1)N1CCCCN2[C@H](C1)[C@@H](c1ccc(C#Cc3ccccc3)cc1)[C@@H]2CO
not listed: [5] | [8]
inactive: all other assays above

CC1(C)CC(=O)c2sc(NC(=O)CCS(=O)(=O)c3ccccc3)nc2C1
not listed: [6] | [8]
inactive: all other assays above

C[C@@H]1CCCCO[C@H](CN(C)S(=O)(=O)c2ccc(Cl)cc2)[C@H](C)CN([C@@H](C)CO)C(=O)c2cc(NS(=O)(=O)c3ccc(F)cc3)ccc2O1
inactive: [1] | [2] | [3] | [4] | [5] -23.5% [at 8 µM, hits give low values] | [6] | [7] | [8]

COc1ccc(S(=O)(=O)Nc2ccc3c(c2)CC(=O)N([C@H](C)CO)C[C@H](C)[C@@H](CN(C)Cc2ccc(C(F)(F)F)cc2)O3)cc1
inactive: [1] | [2] | [3] | [4] | [5] -8.3% [at 8 µM, hits give low values] | [6] | [7]

COc1ccc(S(=O)(=O)Nc2ccc3c(c2)C(=O)N([C@@H](C)CO)C[C@H](C)[C@@H](CN(C)C(=O)Nc2ccc(C(F)(F)F)cc2)OCCCC[C@@H](C)O3)cc1
inactive: [1] | [2] | [3] | [6]

C[C@@H]1CCCCO[C@H](CN(C)Cc2ccc(C(F)(F)F)cc2)[C@H](C)CN([C@H](C)CO)C(=O)c2cc(NS(=O)(=O)c3ccc(Cl)cc3)ccc2O1
inactive: [1] | [2] | [3] | [6]

COc1ccc(S(=O)(=O)Nc2ccc3c(c2)C(=O)N([C@H](C)CO)C[C@@H](C)[C@@H](CN(C)Cc2ccc(C(F)(F)F)cc2)OCCCC[C@H](C)O3)cc1
not listed: [5]
inactive: all other assays above

C[C@@H]1CN([C@@H](C)CO)C(=O)c2c(c3ccccc3n2C)-c2ccccc2CO[C@@H]1CN(C)S(=O)(=O)c1ccc(C(F)(F)F)cc1
inactive: [1] | [2] | [3] | [5] -38.5% | [6] | [7] | [8]

C[C@H]1CCCCO[C@H](CN(C)C(=O)c2ccccc2)[C@@H](C)CN([C@@H](C)CO)C(=O)c2cc(NC(=O)Nc3ccc(C(F)(F)F)cc3)ccc2O1
inactive: [1] | [2] | [3] | [6] | [7]

C[C@@H]1CCCCO[C@@H](CN(C)Cc2ccc(C(F)(F)F)cc2)[C@@H](C)CN([C@@H](C)CO)C(=O)c2cc(NS(=O)(=O)c3ccc(Cl)cc3)ccc2O1
inactive: [1] | [2] | [3] | [6] | [7]

Cn1nnnc1Sc1ncnc2scc(-c3ccc(F)cc3)c12
inactive: [1] | [2] | [3] | [5]

C[C@@H]1CCCCO[C@@H](CN(C)Cc2ccc(Cl)c(Cl)c2)[C@H](C)CN([C@@H](C)CO)C(=O)c2cc(NC(=O)Nc3ccc(C(F)(F)F)cc3)ccc2O1
not listed: [5]
inactive: all other assays above

COc1cccc(-c2ccc3c(c2)[C@H]2[C@H](CCN2C(=O)c2ccccc2F)[C@H](CO)N3C)c1
inactive: [1] | [2] | [3] | [6] | [7]

N#Cc1ccc(-c2ccc(C3[C@@H]4CN(C(=O)c5ccc6c(c5)OCO6)C[C@H]3N4)cc2)cc1 (stereo partly drawn)
not listed: [5]
inactive: all other assays above

Cc1ccc(S(=O)(=O)Nc2ccc3c(c2)C(=O)N([C@@H](C)CO)C[C@H](C)[C@H](CN(C)Cc2ccc(C(F)(F)F)cc2)OCCCC[C@H](C)O3)cc1
inactive: [1] | [2] | [3] | [6] | [7]

COc1ccc(S(=O)(=O)N(C)C[C@H]2Oc3cc(C#CC4CCCC4)ccc3S(=O)(=O)N([C@@H](C)CO)C[C@@H]2C)cc1
inactive: [1] | [2] | [3] | [6]

C[C@@H]1CCCCO[C@H](CN(C)C(=O)Nc2ccc(C(F)(F)F)cc2)[C@@H](C)CN([C@@H](C)CO)C(=O)c2cc(NS(=O)(=O)c3ccc(Cl)cc3)ccc2O1
inactive: [1] | [2] | [3] | [6]

NC(=NCCCCCCN=C(N)/N=C(\N)Nc1ccc(Cl)cc1)/N=C(\N)Nc1ccc(Cl)cc1
inactive: [1] | [2] | [3] | [6]

C[C@H](CO)N1C[C@H](C)[C@@H](CN(C)Cc2ccc(C(F)(F)F)cc2)OCCCC[C@H](C)Oc2ccc(NS(=O)(=O)c3ccc(Cl)cc3)cc2C1=O
inactive: [1] | [2] | [3] | [6]

C[C@@H]1CCCCO[C@H](CN(C)Cc2ccc(Cl)c(Cl)c2)[C@H](C)CN([C@@H](C)CO)C(=O)c2cc(NS(=O)(=O)c3ccc(Cl)cc3)ccc2O1
inactive: [1] | [2] | [3] | [6] | [7]
